DT40 TDP1 no CPT = qHTS for Inhibitors of human tyrosyl-DNA phosphodiesterase 1 (TDP1): qHTS in cells in absence of CPT | Potency, µM (titrated, usually from 46.2 µM), without a hit: at the highest dose activity change, negative = growth inhibition, usual class: inhibitors | DT40 Tdp1-/- hTDP1 cells, no CPT, ATP luminescence, 48 h | AID 686978, 2013 | 420,000 tested, 15% active; also: potency is read from the fitted curve at half-maximal effect; % is scaled to controls: 0 for no effect and ±100 for the full control effect; nearly all actives have a fitted effect of over 55% in size
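Compound effects on proliferation are scored in DT40 Tdp1-/-;hTDP1 cells in the absence of CPT. ATP levels (CellTiter-Glo luminescence) are recorded after a ≥48 hr, 37 °C incubation.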
ASM inhibitor = inhibitors of human secretory acid sphingomyelinase | P17405 | 340,000 tested, 0.006% active | Potency, µM (series often up to 57.5 µM), inactives show top-dose activity change, negative = inhibition, usual class: inhibitors | AID 504937 | placental ASM, HMU-PC fluorogenic substrate, 60 min; also: potency is read from the fitted curve at half-maximal effect
Target sequence (P17405 47-631 limits assumed): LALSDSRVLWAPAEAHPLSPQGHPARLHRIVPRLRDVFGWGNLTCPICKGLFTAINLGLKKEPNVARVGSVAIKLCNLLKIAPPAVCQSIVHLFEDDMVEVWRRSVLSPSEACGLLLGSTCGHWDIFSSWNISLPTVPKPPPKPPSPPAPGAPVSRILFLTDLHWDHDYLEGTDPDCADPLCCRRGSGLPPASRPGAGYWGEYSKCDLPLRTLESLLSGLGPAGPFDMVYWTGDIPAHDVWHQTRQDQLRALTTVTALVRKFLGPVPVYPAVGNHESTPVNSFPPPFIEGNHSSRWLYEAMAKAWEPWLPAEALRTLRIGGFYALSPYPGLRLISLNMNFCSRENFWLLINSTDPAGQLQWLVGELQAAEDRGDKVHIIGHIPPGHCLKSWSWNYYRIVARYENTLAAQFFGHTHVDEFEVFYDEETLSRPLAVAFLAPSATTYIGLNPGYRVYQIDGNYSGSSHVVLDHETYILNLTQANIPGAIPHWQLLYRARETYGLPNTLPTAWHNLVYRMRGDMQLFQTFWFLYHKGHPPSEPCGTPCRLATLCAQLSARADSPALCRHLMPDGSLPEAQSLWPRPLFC
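qHTS format. ASM enzyme prepared from human placenta hydrolyses the fluorogenic substrate HMU-PC0 (9 uM final) over 60 min at 37 °C after a 10 min compound preincubation.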
TGFb SMAD3 inh = blocks TGF-b signaling | HepG2 CAGA-GFP TGF-b/SMAD3 reporter, GFP fluorescence, 18 h; TGF-beta stimulated, 500 pg/mL final | Potency, µM (top dose mostly 46.1 µM), inactives show at the highest dose activity, negative = inhibition, most hits filed as inhibitors | 410,000 tested, 1.2% active | AID 588855; also: potency is read from the fitted curve at half-maximal effect; % is scaled to controls: 0 for no effect and ±100 for the full control effect; nearly all actives have a fitted effect of over 65% in size
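HEPG2 CAGA-GFP reporter cells (1000/well, DMEM with 1% FBS) received compounds, then recombinant TGF-beta at 500 pg/mL final for 18 hours at 37 degrees C. Per-cell GFP summed per well was normalised to unstimulated and stimulated DMSO controls before curve fitting.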
IL1B secr inh = inhibitors of inflammasome signaling (IL-1 beta secretion). THP-1 LPS/ATP IL-1B secretion, AlphaLISA, 16 h; hits give low values. activity change, % at 57.5 µM. 360,000 tested, 4.7% active; in the data active = activity change below about -50%; inconclusive = mostly about -30% to -49%; also: % is scaled to controls: 0 for no effect and ±100 for the full control effect
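Secreted IL-1B measured by AlphaLISA bead assay after 16 h compound exposure of THP-1 cells; compounds (final up to 57.5 uM) added 1 h before LPS (250 ng/mL) and ATP (1.25 mM) stimulation; lower signal means less secretion.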
TDP1 cell CPT = growth inhibition of DT40 Tdp1-/-;hTDP1 cells with camptothecin (screen for TDP1 inhibitors) | chicken DT40 Tdp1-/-;hTDP1 cells + 20 nM CPT, ATP luminescence, 48 h | Potency, µM (titrated, usually from 46.2 µM), for the others: at the top dose activity change, negative = growth inhibition, hits mostly inhibitors | 420,000 tested, 12% active | AID 686979; also: potency is read from the fitted curve at half-maximal effect; % is scaled to controls: 0 for no effect and ±100 for the full control effect; nearly all actives have a fitted effect of over 55% in size
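Cell growth measured by CellTiter-Glo luminescence after a minimum 48 h, 37 C compound exposure with 20 nM CPT in Tdp1-knockout DT40 cells stably expressing hTDP1, seeded 400/well; qHTS titration format.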
HepG2 tox = counter-screen for TGF-b inhibitors: cytotoxicity in HepG2 cells; HepG2 CAGA-GFP viability, ATP luminescence, 18 h; Potency, µM (titrated, usually from 46.1 µM), for inactives: at the highest dose activity change, negative = cytotoxicity, most hits filed as cytotoxic; 410,000 tested, 0.76% active; AID 588856; also: potency is read from the fitted curve at half-maximal effect
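CellTiter-Glo luminescence gave cytotoxicity after 18 hours at 37 degrees C. The cells were HepG2 CAGA-GFP in 1% FBS DMEM, stimulated with 500 pg/mL TGF-beta after compound addition. %Activity was normalised to no-cell wells (complete cell-killing) and DMSO (no toxicity), and curves were fitted and classified.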
* hit, by the source's call; i = inactive; ? = inconclusive; / = not tested or not shown. In the library only some 19% were active in any assay of this set; here they are far more common. Unless noted, calls follow the shape of the dose curve; as a rule, active = well fitted curve in the direction sought with a large enough effect; inconclusive = small, poorly fitted or top-dose-only effect, or another doubt; inactive = no such curve, though single readings can be large; an effect the other way counts as inactive or inconclusive.

SMILES	DT40 TDP1 no CPT	ASM inhibitor	TGFb SMAD3 inh	IL1B secr inh	TDP1 cell CPT	HepG2 tox
CN1CCN(c2ccc([N+](=O)[O-])cc2C(=O)c2ccccc2)CC1	?	-2.4%	-2.1%	11.6	?	-17.3%
CO[C@H]1C[C@H](O[C@@H]2/C(C)=C/C[C@@H]3C[C@@H](C[C@]4(CC[C@H](C)[C@@H](C5CCCCC5)O4)O3)OC(=O)[C@@H]3C=C(C)/C(=N/O)[C@H]4OC/C(=C\C=C\[C@@H]2C)[C@]43O)O[C@@H](C)[C@@H]1O	-8.9%	/	/	/	-16.6%	/
O=C(OCCOc1ccccc1F)c1cccc(S(=O)(=O)N2CCOCC2)c1	-8.3%	0.8%	1.9%	31.9	-2.8%	1.9%
CCn1c(C)nc2cc(C(=O)NNC(=O)[C@@H](NC(=O)c3cc(OC)cc(OC)c3)C(C)C)ccc21	-8.7%	2.5%	0.0%	-5.3	-10.2%	8.7%
COc1cccc(NC(=S)N(CCc2nc3cc(C)c(C)cc3[nH]2)Cc2cccnc2)c1	-71.1%	-2.7%	-4.4%	8.3	23.1µM*	-9.7%
COc1ccc(CN2CCCC(C(=O)N3CCCC3)C2)c(OC)c1 (stereo unspecified)	0.7%	-3.5%	9.0%	21.6	1.4%	-2.0%
CCOC(=O)C1CCCN(Cc2ccc(OC)cc2OC)C1 (stereo unspecified)	-10.8%	-0.2%	?	-16.1	-24.6%	-3.6%
O=C(CCCc1ccccc1)NC1CC(=O)N(c2ccc(Cl)cc2)C1 (stereo unspecified)	?	/	?	/	?	-21.7%
CCOC(=O)C(C)/C(C)=N\Nc1ccc([N+](=O)[O-])cc1[N+](=O)[O-] (stereo unspecified)	?	-11.4%	5.3%	19.8	?	-10.0%
CN(C)c1cccc(CNC(=O)c2csc([C@@H]3O[C@H](CO)[C@@H](O)[C@H]3O)n2)c1	11.6µM*	/	19.7%	12.5	13µM*	-1.9%
COc1cc2c(cc1OCc1ccccc1)/C(=C/C(=O)OCc1ccccc1)OC2	-8.4%	/	/	-25.1	-16.7%	/
COc1ccc(SC[C@H](C)CN2CC[C@H](NC(=O)OCc3ccccc3)CCC2=O)cc1	23.1µM*	-10.0%	-18.5%	28.4	?	-20.3%
Cc1cc(O)cc2c1O[C@](C)(CCC[C@H](C)CCC[C@H](C)CCCC(C)C)CC2	-18.1%	/	/	/	-9.5%	/
COc1ccc2nc(C)cc(Nc3ccc(C)cc3)c2c1	?	0.5%	-9.1%	?	5.8µM*	-6.5%
COc1ccc(Nc2oc(-c3ccc(COc4ccc(OC)cc4)o3)nc2C#N)cc1	-22.8%	/	-5.7%	/	-4.6%	-19.2%
C[C@H](CO)N1C[C@H](C)[C@@H](CN(C)Cc2ccccc2F)Oc2ncc(Br)cc2C1=O	-18.7%	/	1.8%	-13.4	-7.0%	6.8%
c1ccc(CNc2ncnc3nc(N4CCOCC4)[nH]c23)cc1	-17.4%	/	-2.8%	/	?	-3.3%
CCc1c(N)nc(N)nc1Nc1ccccc1C	16.4µM*	4.8%	-18.3%	-17.9	?	-10.2%
COc1cccc(NC(=O)Nc2nnc(COCCO)s2)c1	?	/	0.6%	-13.2	?	3.9%
Cc1cc(C)c(NC(=O)CSc2nc3c(c(=O)n2C)SC(C)C3)c(C)c1 (stereo unspecified)	13µM*	-2.7%	8.7%	-6.2	20.6µM*	-1.3%
CCOC(=O)N1CCN(C(C(=O)NC2CCCC2)c2ccco2)CC1 (stereo unspecified)	-1.3%	/	/	12.1	?	/
Cc1ccc(C(=O)NCC(=O)N2CCN(c3ccccc3O)CC2)s1	2.91µM*	/	-2.2%	-16.8	-3.0%	-1.5%
CC(C)(C)n1nc2c(c1NC(=O)c1ccc(C(F)(F)F)cc1)CS(=O)(=O)C2	5.9%	1.3%	22.2%	i	-2.3%	0.0%
COc1ccccc1CNC(=O)CCCn1c(=O)c2ccccc2n(Cc2ccccc2C#N)c1=O	4.61µM*	/	2.5%	/	25.9µM*	-23.8%
NNC(=O)Cn1nc(Cc2ccccc2)n(N)c1=O	-6.1%	2.2%	-1.9%	20.8	2.6%	11.0%
SMILES	DT40 TDP1 no CPT	ASM inhibitor	TGFb SMAD3 inh	IL1B secr inh	TDP1 cell CPT	HepG2 tox
O=C(NCc1cccc(C(F)(F)F)c1)c1ccc2sc([C@H]3C[C@H](O)[C@@H](CO)O3)nc2c1	16.4µM*	/	-2.4%	-1.2	?	-6.6%
Cc1ccc(-c2ccc3c(c2)O[C@H](CN(C)Cc2cncnc2)[C@@H](C)CN([C@H](C)CO)S3(=O)=O)cc1	23.1µM*	/	2.9%	-28.7	?	-21.3%
CCOc1ccc(NC(=O)c2cnccn2)cc1	?	-1.0%	-11.3%	-10.8	-8.6%	-10.2%
Cc1cc(C)c(OCCCCN(C)Cc2ccccc2)c(C)c1	23.1µM*	-1.8%	?	-2.2	?	-50.1%
COc1ccc(Cn2ccc3nc(C)c(C(=O)Nc4ccc(OC)cc4)cc3c2=O)cc1	-20.3%	/	-18.5%	/	-15.2%	-26.9%
CCN(CC)CCCNC(=O)c1cc(-c2ccc(Cl)cc2)on1	23.1µM*	-0.3%	42.5%	-17.8	?	-34.6%
C=CCNc1nc(Nc2ccc(-c3nc4ccccc4o3)cc2)nc(N2CCOCC2)n1	25.9µM*	-12.0%	?	-7.1	29.1µM*	-44.9%
Cc1cc(C(=O)Nc2ccc(Cl)cc2)c(C)n1Cc1cccs1	8.2µM*	-7.6%	11.8%	/	?	14.6%
CCOC(=O)C1CCN(c2cc3c(cc2NC(=O)c2ccccc2OCC)n(C)c(=O)n3C)CC1	5.8µM*	-24.0%	11.8%	38.4	20.6µM*	1.0%
CCCCCNC(=O)C(CCc1ccccc1)n1c(=O)c(-c2ccccc2)nc2ccccc21 (stereo unspecified)	5.8µM*	/	/	16.2	5.8µM*	/
Cn1c(=O)n(Cc2ccccc2)c(=O)c2c1nc1n2CCN1c1ccccc1	-15.8%	/	0.7%	/	-12.1%	-27.4%
CC(C)OC(=O)c1cccc(C(=O)Nc2cccc(NC(=O)c3cccc(C(=O)OC(C)C)n3)n2)n1	2.06µM*	-10.7%	-1.5%	57.4	?	-2.5%
Cc1ccc(NC(=O)Cn2c(=O)n(-c3ccccc3)c(=O)c3ccc(C(=O)NCc4ccc5c(c4)OCO5)cc32)c(C)c1	-13.6%	/	-4.7%	/	?	-10.6%
COc1cc(Nc2ccn3nc(-c4ccccc4Cl)cc3n2)cc(OC)c1OC	20.6µM*	/	?	0.0	?	-46.7%
CCCc1nc(-c2ccc(-c3ccc(F)cc3)cc2)no1	-16.0%	4.1%	-10.9%	23.8	2.1%	-29.6%
Cn1c(OCc2cccnc2)nc2c1c(=O)n(Cc1ccc(Br)cc1)c(=O)n2C	?	-8.1%	-4.1%	-52.5*	?	-19.2%
COc1cc(C(=O)N/N=C(\Cc2ncc[nH]2)c2ccccc2)cc(OC)c1OC	5.17µM*	-2.1%	11.1%	69.4	2.06µM*	-21.2%
